Measured values: PubChem BioAssay (NCI)
This is part of a sample that, as a whole, favours compounds with a hit. Of some 79,000 tested, about 15% had one in any assay. No stated cut-off is given here; in the data, active means growth inhibition above about 70%; inactive means the rest.

How the values were obtained:
[1] = NCI Yeast Anticancer Drug Screen. Data for the rad50 strain (AID 155);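 further: 0% = growth of vehicle-only cultures of the same strain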; conditions: S. cerevisiae rad50 strain growth inhibition; at 50.0 µM; hits give high values
Procedure, shortened: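 Growth of the mutant yeast was measured after compound exposure and referenced to vehicle-treated cultures.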

[2] = NCI Yeast Anticancer Drug Screen. Data for the mec2-1 strain (AID 157); conditions: S. cerevisiae mec2-1 strain, at 50.0 µM, hits give high values
Procedure, shortened: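 Mutant yeast (mec2-1) grown with compound; growth inhibition relative to vehicle control reported.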

[3] = NCI Yeast Anticancer Drug Screen. Data for the sgs1 mgt1 strain (AID 161);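 further: 0% = growth of cultures given vehicle only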; conditions: S. cerevisiae sgs1 mgt1 strain, at 50.0 µM, hits give high values
Procedure, shortened: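 This yeast growth screen uses a strain with defined DNA-repair lesions; compound-treated growth is compared with vehicle-treated growth.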

[4] = NCI Yeast Anticancer Drug Screen. Data for the cln2 rad14 strain (AID 165);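 further: 0% = growth equal to vehicle treated cultures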; conditions: S. cerevisiae cln2 rad14 strain, at 50.0 µM, hits give high values
Procedure, shortened: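 Readout is yeast growth inhibition versus vehicle-treated controls, using a strain with cln2 and rad14 alterations exposed to compound.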

[5] = NCI Yeast Anticancer Drug Screen. Data for the bub3 strain (AID 167); conditions: S. cerevisiae bub3 mutant strain, at 50.0 µM, hits give high values
Procedure, shortened: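 Whole-cell yeast assay. The mutant strain was incubated with compounds, and growth inhibition was determined by comparison with vehicle-treated cells.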

[6] = NCI Yeast Anticancer Drug Screen. Data for the mlh1 rad18 strain (AID 175); conditions: S. cerevisiae mlh1 rad18 strain growth inhibition; at 50.0 µM; hits give high values
Procedure, shortened: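 Genetically defined yeast (DNA repair-deficient) exposed to compounds; growth inhibition determined relative to vehicle.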

Measured: growth inhibition

CCOC(=O)c1c(O)nc2sc3ccccc3n2c1=O
inactive: [1] 19% | [2] 12.7% | [3] 6.7% | [4] -1.75% | [5] 13.6% | [6] 41.4%

CC1C(C(=O)NCC(c2ccccc2)c2ccccc2)CC2CCCCN21 (stereo not drawn)
inactive: [1] -15.5% | [2] -4.75% | [3] 13.2% | [4] -9.2% | [5] 11.2% | [6] 25.9%

CCOC(=O)c1[nH]c(Cc2[nH]c(C(=O)OCC)c(CC)c2C)c(C)c1CC
inactive: [1] 7.8% | [2] -1.1% | [3] -4.75% | [4] -3.65% | [5] -4.7% | [6] 24.2%

CCCc1oc(C)cc1CC
inactive: [1] 0.45% | [2] -22.4% | [3] 0.2% | [4] -1.95% | [5] -15.9% | [6] -10.2%

CCCCCCC(C(=O)OCC)(C(=O)OCC)c1ccccc1
inactive: [1] -10.8% | [2] -16.1% | [3] 1.15% | [4] -31.1% | [5] 37.9% | [6] -6.2%

CC1(C)CCC2(C)CCC3(C)C(=CCC4C5(C)CCC(O)C(C)(C)C5CCC43C)C2C1 (stereo not drawn)
inactive: [1] 0.85% | [2] 6.3% | [3] -10.2% | [4] 16.2% | [5] 4.25% | [6] 0.5%

Cn1c(=O)c2c(nc(N(CCN(N=O)c3nc4c(c(=O)n(C)c(=O)n4C)n3C)N=O)n2C)n(C)c1=O
inactive: [1] -11% | [2] -4.35% | [3] -25.7% | [4] -0.3% | [5] -8.85% | [6] -0.65%

O=C(Nc1cccc2ccccc12)OC1CCCC1
inactive: [1] 1.2% | [2] -12.4% | [3] -14.4% | [4] -53.7% | [5] 6.35% | [6] -28.6%

CC(C)CC(NC(=O)OC(C)(C)C)C(=O)NC(Cc1c[nH]c2ccccc12)C(=O)NN (stereo not drawn)
inactive: [1] 37.8% | [2] 14.2% | [3] 29.4% | [4] 32.3% | [5] 0.75% | [6] 27.7%

CCOC(=O)c1nc2ccc(C(F)(F)F)cc2[nH]c1=O
inactive: [1] -23.9% | [2] -14.2% | [3] -17.4% | [4] -47.2% | [5] -11.8% | [6] -10%

Cc1ccc2c(c1)C(=O)c1cc(C)cc(C(=O)O)c1-2
inactive: [1] -22.6% | [2] -5.05% | [3] 4.5% | [4] -40% | [5] 1.65% | [6] -16.7%

O=S(=O)(c1ccccc1)N1CCCCC1
inactive: [1] -23.3% | [2] 5.05% | [3] 3.45% | [4] -33% | [5] 29.5% | [6] 25.6%

CN1CCN(CCCO)CC1
inactive: [1] -15.2% | [2] 3.3% | [3] -8.85% | [4] -16.4% | [5] 5.05% | [6] -0.25%

CCCC(=O)Nc1ccc(N=Nc2ccccc2)cc1
inactive: [1] 8.15% | [2] 43.4% | [3] 58.3% | [4] -15.9% | [5] 46.1% | [6] 57.5%

CC1CCCC(C)(C)/C1=N/O (stereo not drawn)
inactive: [1] 16.1% | [2] 20.2% | [3] 12.5% | [4] 12.8% | [5] 20.8% | [6] 6.7%

CCOc1cc(CC[N+](C)(C)C)c2c(ccc3ccc(OC)c(OC)c32)c1OC
inactive: [1] 18.1% | [2] -10.8% | [3] -5.4% | [4] 13.5% | [5] -15.8% | [6] -14.2%

COc1cc(C2c3cc4c(cc3[C@@H](OC3OC5CO[C@@H](C)OC5C(O)C3O)[C@H]3COC(=O)C23)OCO4)cc(OC)c1OC (stereo partly drawn)
inactive: [1] 2.4% | [2] -36.1% | [3] -21.9% | [4] 12.4% | [5] -16.7% | [6] -83.5%

CC(C)(Nc1nc2c(ncn2C2OC(CO)C(O)C2O)c(=O)[nH]1)P(=O)(O)O (stereo not drawn)
inactive: [1] 4.4% | [2] -0.4% | [3] 17% | [4] 11.1% | [5] -5.4% | [6] 2.9%

Nc1ncnc2c1ncn2C1OC(C(=O)OCCO)C(O)C1O (stereo not drawn)
inactive: [1] -16.6% | [2] -19.8% | [3] -12.6% | [4] -12.2% | [5] -11.2% | [6] -22.9%

CC(C)c1ccc(C(C)C)c(Cl)c1
inactive: [1] 43.7% | [2] 13.9% | [3] 16.4% | [4] 7.95% | [5] -12.6% | [6] 12.5%

O=Cc1ccc(O)cn1
inactive: [1] -0.65% | [2] 6.25% | [3] -4.4% | [4] -11.9% | [5] 1.75% | [6] -0.75%

ClC(Cl)C1OCCCO1
inactive: [1] -32.4% | [2] -17.4% | [3] -23.2% | [4] -41.1% | [5] 12.2% | [6] -8.25%

O=C1c2cccc3cc([N+](=O)[O-])cc(c23)C(=O)N1Cc1ccco1
inactive: [1] 24.6% | [2] 8.85% | [3] 32.2% | [4] 16.8% | [5] 7.65% | [6] 0.95%

CCOC(=O)C1SC(=Nc2ccc(OC)c(OC)c2)N=C1C (stereo not drawn)
inactive: [1] 17.9% | [2] 4.2% | [3] 50.3% | [4] 4.95% | [5] 29.9% | [6] 1.4%

COCCN(C)C(c1ccccc1)C(O)c1ccccc1 (stereo not drawn)
inactive: [1] 4.8% | [2] -12.9% | [3] 4.3% | [4] -37% | [5] 4.95% | [6] 4.1%

CN1CCC(C(=O)NNc2ccccc2)CC1
inactive: [1] -12.1% | [2] -13.2% | [3] -3.75% | [4] 7.3% | [5] 0.1% | [6] 4.7%

c1ccc(-c2nc3cc4ccccc4cc3nc2-c2ccccc2)cc1
inactive: [1] -17.4% | [2] -12.6% | [3] -4.9% | [4] -35.6% | [5] -25.9% | [6] -18.6%

O=C1C(c2cnc3c(n2)CCC=C3)=C(O)c2ccccc21
inactive: [1] -1.15% | [2] -7.8% | [3] -6.6% | [4] -84.2% | [5] -16.7% | [6] -0.65%

CC(C)(C)NC(=O)CCC(=O)O
inactive: [1] -8.65% | [2] -19.4% | [3] -16% | [4] -18.2% | [5] -2.3% | [6] -7.3%

OC1(c2ccccc2)C=C(c2ccccc2)C=C(c2ccccc2)O1 (stereo not drawn)
inactive: [1] -5.95% | [2] 10.7% | [3] -1.05% | [4] 0.9% | [5] 8.05% | [6] -2.55%

CCC1(C)N=C(C)C(C)S1 (stereo not drawn)
inactive: [1] -7.6% | [2] -1.3% | [3] -13.7% | [4] 4.9% | [5] -16.3% | [6] 6.2%

COC(=O)Nc1cccc(OC(=O)NC2CCCCC2)c1
inactive: [1] 12.1% | [2] 32.7% | [3] 15.1% | [4] 4.25% | [5] 33.8% | [6] 16.4%

C=CCNC(=O)CC(C)(C)C
inactive: [1] 25.6% | [2] 12.3% | [3] 0.35% | [4] 9.3% | [5] 23.9% | [6] 20.2%

CNC(=O)Nc1[nH]c(=O)ncc1Cl
inactive: [1] 6.45% | [2] -0.35% | [3] 8.95% | [4] -5.1% | [5] 16.2% | [6] 5.2%

CC1=C(O)CC(=O)C1
inactive: [1] -14% | [2] -8.8% | [3] -6.9% | [4] 0.2% | [5] 6.4% | [6] -9.45%

CN(C)CCOc1cccc(OCCN(C)C)n1
inactive: [1] 10.7% | [2] -3.25% | [3] 3.2% | [4] 1.1% | [5] 9.35% | [6] 8.7%

C/C(=N\NC(N)=O)c1ccc(Cl)c(-n2cccc2)c1
inactive: [1] 12.3% | [2] 3.65% | [3] 32.7% | [4] 14.3% | [5] 32.1% | [6] 31.2%

COCc1c(C)[nH]c2ccc(N(C)C)cc2c1=O
inactive: [1] -6.75% | [2] -3.6% | [3] -14.8% | [4] -42% | [5] -4.9% | [6] -6.55%
